Assay results as given in the supplement of paper PMC6555819.

How the values were obtained:
Test in all cases: PBM binding z-score (relative to random genomic background probes); higher = stronger binding; sequences stand for … in GC…GCGATTGACAGCGTAGAATGAAGG
[1] = system: RARb homodimer (NR concentration 270 nM)
Summary of the method: (§1)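 The probes on custom Agilent 4×180K protein-binding microarrays were double-stranded, with 34-nt variable regions bearing direct-repeat seeds, single-nucleotide variants, half-site ablations and random human genomic background sequences. Incubation lasted 1 h with ligand-free nuclear receptor dimers in PBS pH 7.4, 2% milk, 0.02% Triton X-100, 1 mM DTT, 0.2 mg/mL BSA and 0.4 mg/ml salmon testes DNA. Antibodies against each partner (one per run) detected bound dimers, and fluorescence scans were regression-normalized. Binding z-scores take the random background probes as reference.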

[2] = system: RARg:RXRa (NR concentration 270 nM, RXRa partner concentration 90 nM)
Summary of the method: as §1

[3] = system: RARg homodimer (NR concentration 270 nM)
Summary of the method: as §1

[4] = system: RXRa DBDmut IVT, anti-RXR (DBD mutation: RXRa K156A/R161A, NR concentration 90 nM)
Summary of the method: as §1

[5] = system: RXRa homodimer (NR concentration 180 nM)
Summary of the method: as §1

[6] = system: THRa:RXRa (NR concentration 90 nM, RXRa partner concentration 90 nM)
Summary of the method: as §1

[7] = system: THRa homodimer (NR concentration 90 nM)
Summary of the method: as §1

[8] = system: VDR:RXRa (NR concentration 270 nM, RXRa partner concentration 90 nM)
Summary of the method: as §1

[9] = system: VDR homodimer (NR concentration 270 nM)
Summary of the method: as §1

Sequence	PBM binding z-score [1]	PBM binding z-score [2]	PBM binding z-score [3]	PBM binding z-score [4]	PBM binding z-score [5]	PBM binding z-score [6]	PBM binding z-score [7]	PBM binding z-score [8]	PBM binding z-score [9]
CAAACTAGGTCAAGGTCAAAGGCGGTTTGTGCCA	5.02	6.14	6.63	3.02	5.77	4.38	3.55	4.87	3.92
TCTAGTTGGCCAAAGGTCACACACTCGAAATGCG	5.04	6.5	6.31	1.5	7.78	3.78	1.77	4.93	2.27
CCTACTGGGCAACGAAAGGTCATTGATTCAGTGA	4.44	4.88	4	0.496	4.73	3.09	0.612	3.7	2.35
ACACCAAGGTGATCGTGAGGTCGTTGATACTAAC	1.69	2.28	0.878	1.13	1.64	3.42	2.39	3.21	2.69
CCTACTTGGCCAAAAAGGTCATTGATGCCGATAA	4.05	4.68	4.19	1.55	5.15	3.18	1.06	4.82	3.04
TCGAGCAGGTTAGTCGGGGCATTCAGCCAACATA	0.497	-0.142	-0.25	-0.118	-0.199	1.21	-0.236	2.09	0.432
TCTCGGAGGACCCGAAAGGTCAGAGCTCGACATC	4.21	3.92	4.15	0.325	4.04	2.75	0.369	2.45	0.435
CCTCGGAGGACAACAGGAGGTCAGGGCTGCCAGA	3.69	3.63	3.49	-0.237	2.24	2.96	1.34	1.62	0.949
AGAATGAGGTTAAGATCAGGCAAACAGAATACAT	0.764	2.13	1.63	0.944	2.49	2.86	0.441	1.23	0.247
CCTTACGGGTCACTGACAGGTTATACCATTTGGA	3.56	5.73	4.84	1.64	5.54	2.85	0.447	3.9	1.41
GCTCGGACGACAAGGTCAGAGCTTTGTCCGTAGA	2.73	2.72	3.07	0.365	2.23	2.54	0.94	1.4	0.617
CAAACTAGGGCACGAAAGGTCAAAGTCGAATGAC	5.2	6.2	5.83	1.44	6.29	4.84	0.977	5.32	1.87
CCGACTGGGGCTAGGTTACCATAACGCACAGCCA	0.542	0.00576	0.24	-0.639	0.166	0.173	-0.0667	-0.65	-0.608
CCGACTGGGGCAAAGGTTACCGTACTCAGTACGA	2.03	3.44	1.64	-0.356	3.45	1.7	-0.542	1.39	-0.111
CCTAGCCGGCCAGGGTCACTCAAGCATTTCGCTT	2.68	3.09	2.37	0.0811	3.47	2.91	1.08	2.37	1.38
AGTAGTTGGTCAGCTGAGGTCACACACAATTCGG	4.45	4.21	4.62	1.36	4.2	4.88	5	4.43	3.98
CGTCACAGTTCAACTAAGGTAACGTAAAGCACGC	2.56	3.25	3.37	3.38	2.76	5.11	2.19	2.92	2.16
CCTACTGGGCCAAAAAGGTCATCGATGCCGATAA	4.84	5.18	4.77	0.518	5.25	3.28	0.651	4.79	1.99

Sequence	PBM binding z-score [1]	PBM binding z-score [2]	PBM binding z-score [3]	PBM binding z-score [4]	PBM binding z-score [5]	PBM binding z-score [6]	PBM binding z-score [7]	PBM binding z-score [8]	PBM binding z-score [9]
ATCTCTAGGTAAAGATAGTCCAGTGAATGCAAAT	-0.17	0.22	0.658	0.0705	0.108	0.341	0.315	-0.0135	0.0378
CCTACTGGGCCAAAAAGGTCAATGATGCCGATAA	4.77	4.33	4.09	-0.0473	4.06	3.06	0.77	4.18	0.956
ATCTCTAGGTAACAAGTTCTGTGAAAGAGAGGAC	0.522	0.565	0.579	0.302	0.105	1.12	0.878	0.359	0.424
GCAGACAGGTGAAACGCAGGTAATTCAGGGTGGC	0.413	0.684	0.304	-0.376	0.614	1.38	-0.381	-0.324	-0.586
TTACCAAGGTGAGCTGCGGTCGTTGATCCAACTC	0.677	0.0521	0.0746	-0.731	0.198	2.28	0.255	0.235	-0.523
AATCAAAGTTCATCTAGGTAACGTAAGATATGCT	3.95	5.18	5.7	4.69	4.44	3.23	0.0393	5.13	4.45
TCTAGTTGATCAAAGGTCACACACTCGAAATGCG	4.89	6.54	5.95	2.21	7.03	4.22	2.08	5.05	2.79
CCGACTGGGGCAAAGGTTATCATACTCAGTACGA	1.89	3	1.45	0.137	3.11	1.66	-0.0355	1.46	0.133
CCTACTGGGCCAAGGTCATTCATCAGTCAAAGCA	3.52	3.84	3.48	1.7	3.42	3.44	2.53	3.55	3.56
TCGAGTAGGTTACCAATTGGGCATTCAGCTTTCT	-0.00589	0.186	-0.124	0.484	0.205	-0.0916	-0.446	-0.197	-0.653
ACTTACGGGTCACCGAGGTTATAGCACGCGTATA	4.01	6.34	5.96	2.78	7.33	4.24	1.45	7.82	4.59
CCGACTGCGGCAAGGTTACCATAACGCACAGCCA	1	0.707	0.42	0.215	1.07	1.4	0.537	0.302	0.321
GCAGACAGGTGAAACGCAGGTAACTCACGGTGGC	-0.171	0.892	0.295	-0.351	0.662	0.832	-0.7	-0.56	-0.778
CGTCCAACGTCAAAGGTCAGTGAAGAGATGACGG	4.22	4.66	5.08	0.458	5.09	2.5	0.106	2.8	0.685
ATATGTAGGTGATCGGGTCATTCAGTTTGCGCAT	2.55	2.48	1.78	1.09	2.44	2.91	2.14	4.74	3.46
ACTATTAGTTGAGACGACGGCAACCGATAGGTTG	-0.491	0.00753	0.223	-0.0527	0.0138	-0.529	-0.596	-0.484	-0.117
ATATGTAGGTTAAGGGTGATTCAGGTTGGTTCGC	1.8	1.14	1.06	0.792	1.62	1.56	1.39	1.68	1.41
CAAACCAGGTCAAGGTCAAAGTCGGTTTGTGCCA	5.11	6.13	6.35	3.39	6.52	4.77	4.35	5.66	4.97
